Screening data from PubChem.
CTSL1 counter – cathepsin L1 inhibition, PFM18AAP counter-screen; recombinant F. hepatica cathepsin L1, Z-Leu-Arg-MCA fluorescence; inhibition, % at 5.96 µM; 300,000 compounds, 0.49% hits; AID 1906;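 active = inhibition above the mean of all tested compounds plus 3 SD, set per screening campaign, cut at about 17% in these data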;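 note: 0% = plate median of test compound wells and 100% = 1 µM Z-Phe-Ala-diazomethylketone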
m5-HT2A agonist – activates the mouse 5-HT2A serotonin receptor. P35363. CHO-K1 mHTR2A beta-arrestin complementation, luminescence; percent of 30 µM serotonin response. activation, % at 7.6 µM. 360,000 compounds, 0.66% hits;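 active = activation above a run cutoff, the mean activation of all tested compounds plus 3 SD, cut at about 14% in these data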;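 note: 0% = plate median of compound wells and 100% = 30 µM serotonin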
Target sequence (P35363 whole entry, looked up): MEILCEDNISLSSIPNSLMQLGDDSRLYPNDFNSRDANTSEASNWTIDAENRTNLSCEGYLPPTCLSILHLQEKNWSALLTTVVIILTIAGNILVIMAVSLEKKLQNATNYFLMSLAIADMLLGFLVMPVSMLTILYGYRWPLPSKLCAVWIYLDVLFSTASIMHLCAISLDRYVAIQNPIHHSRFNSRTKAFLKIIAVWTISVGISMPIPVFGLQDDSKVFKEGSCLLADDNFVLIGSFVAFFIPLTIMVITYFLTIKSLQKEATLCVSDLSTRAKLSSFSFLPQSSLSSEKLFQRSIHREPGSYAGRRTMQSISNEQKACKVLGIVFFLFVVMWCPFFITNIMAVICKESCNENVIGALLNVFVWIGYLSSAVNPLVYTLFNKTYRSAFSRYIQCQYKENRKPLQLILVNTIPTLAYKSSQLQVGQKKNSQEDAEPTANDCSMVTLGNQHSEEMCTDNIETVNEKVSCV
LANA-H2A inh – blocks KSHV LANA binding to histone H2A/H2B; Q9QR71; cell-free LANA-H2A/H2B peptide, fluorescence polarization; inhibition, % (test concentration not listed); 320,000 compounds, 0.6% hits; AID 2629; in the data active = inhibition mostly above about 10%, no sharp cut-off; inactive = mostly below about 6.7%
HDAC3 inh – blocks human histone deacetylase 3; inhibition, % at 8.3 µM; recombinant HDAC3, fluorogenic peptide/trypsin coupled, fluorescence; 320,000 compounds, 0.15% hits; AID 2718; O15379; in the data active = inhibition above about 26%, passing the limit was not always enough
The depositor's hits bear a star; i = inactive; u = inconclusive; x = no result given; + = active, no number. Compounds with a hit are over-represented: about 1.7% of the library has one in this group of screens.

SMILES	CTSL1 counter	m5-HT2A agonist	LANA-H2A inh	HDAC3 inh
CCc1nnc(NC(=O)C2CCC(CNc3c(N4CCC(C)CC4)c(=O)c3=O)CC2)s1 (configuration not stated)	-2	5	-1	0
CC(C)NC(=O)c1ccc2sc([C@@H]3O[C@H](CO)[C@H](O)[C@H](O)[C@H]3O)nc2c1	x	4	x	x
CCCCN1C(=O)C(=O)N(CC(=O)Nc2sc(C)c(C)c2C(=O)OC)C1=O	x	3	4	9
O=C(CCl)Nc1cn(-c2ccccc2)nc1-c1ccccc1	82*	1	0	-6
O=C(CNC(=O)c1cccc(F)c1)OCC(=O)N1CCCc2ccccc21	20*	-3	-2	-4
CCCCCCCCCCCCCCCC[N+](C)(C)CCN(Cc1ccc(OC)cc1)c1ncccn1	2	12	-12	63*
COc1ccc(-n2nc(C(=O)NCC(=O)N3CCCC(C)C3)c3ccccc3c2=O)cc1 (configuration not stated)	-2	-2	1	1
CN1CCN(c2ccc(NC(=O)c3ccc(-c4ccc(Cl)cc4)o3)cc2)CC1	-3	1	66*	1
O=C(COC(=O)c1cc(=O)c2ccccc2o1)NCc1ccccc1	x	12	x	x
CCc1ccc(C(C#N)=CC=Cc2ccccc2)cc1	x	0	x	x
Nc1nn(-c2ccccc2)c(N)c1N=Nc1ccccc1	-2	-5	-2	5
COc1ccc(-n2c(C)c(C)c3c(NCCCO)ncnc32)cc1	x	-3	4	1
COc1cc(OC)c(NC2=CC(=O)C(=O)c3ccccc32)cc1Cl	23*	6	2	-2
CSC(=S)N/N=C/c1ccccc1	9	-3	-3	-1
Cc1ccc(C(C)C)c(OCC(=O)Nc2ccc(N3CCN(S(C)(=O)=O)CC3)cc2)c1	1	-6	50*	-6
CCCCN(C=O)c1c(CC)nc2c(OCC(=O)c3ccc(F)cc3)cccn12	x	3	x	x
COc1ccc(C(=O)Nc2ccccc2C(=O)NCCN2CCOCC2)cc1	23*	-4	-2	3
Cc1ccc(-n2nc(C)c(C(=O)Nc3cccc(C(=O)NC4CC4)c3)n2)c(C)c1	x	-6	-5	11
COc1cc(NC(=O)C(C)N2CCN(C(=O)C3CC3)CC2)cc(OC)c1 (configuration not stated)	x	2	-2	1
CC1CCC(NC(=O)C2CCN(S(=O)(=O)c3ccc4nc5c(c(C(=O)O)c4c3)CC(C)CC5)CC2)CC1 (configuration not stated)	19*	-1	2	-1
COc1ccccc1CNC(=O)CN1C(=O)NC(Cc2ccccc2)(c2ccccc2)C1=O (configuration not stated)	x	0	1	2
O=C(NCCC1=CCCCC1)Nc1ccc2nsnc2c1	24*	-8	7	-4
O=C1C=C(c2c(O)ccc3ccccc23)c2ccccc2C1=O	x	15*	x	x
CC(C)c1nc(SCC(=O)N2CCCCC2)c2c(=O)n(C)c(=O)n(C)c2n1	x	5	x	x
O=C(NCC1CC1)c1cccs1	x	0	x	x
SMILES	CTSL1 counter	m5-HT2A agonist	LANA-H2A inh	HDAC3 inh
C/C=C(\C)C(=O)OC1[C@H](OC(C)=O)C2(CO)C(CC1(C)C)C1=CCC3C4(C)CCC(O[C@@H]5O[C@H](C(=O)O)[C@@H](O[C@@H]6O[C@H](CO)[C@@H](O)[C@H](O)[C@H]6O)[C@H](O)[C@H]5O[C@H]5O[C@H](CO)[C@@H](O)[C@H](O)[C@H]5O)[C@](C)(CO)C4CCC3(C)[C@]1(C)C[C@H]2O (some centres not stated)	x	15*	x	x
COc1ccc(CCNC(=O)c2cc3c(cc2Cl)N2CCCCCC2=NS3(=O)=O)cc1	5	0	0	-1
CC(C)C(NC(=O)CCNC(=O)c1ccccc1Cl)c1nc2ccccc2[nH]1 (configuration not stated)	x	3	-13	-2
CCC(C)NC(=O)c1ccc(NS(=O)(=O)c2ccc3[nH]c(=O)[nH]c3c2)cc1 (configuration not stated)	1	2	2	-2
O=C(Nc1ccc(F)cc1F)c1ccccc1NC(=O)C1CC=CCC1C(=O)O (configuration not stated)	3	-1	7	7
CN(C)S(=O)(=O)c1cccc(NC(=O)CCc2c[nH]c3ccccc23)c1	-7	-8	+	10
CC1CCN(c2c(NCC3CCC(C(=O)NCCc4ccccc4)CC3)c(=O)c2=O)CC1 (configuration not stated)	5	2	1	-1
CC(=O)Nc1ccc(S(=O)(=O)NCCC(=O)OCC(=O)c2cc(C)ccc2C)cc1	x	2	x	x
COc1ccc(N(CC(=O)N2CCN(c3cccc(C)c3C)CC2)S(=O)(=O)c2c(C)noc2C)cc1	1	0	5	-7
CC(C)c1ccc(O)c(=O)cc1	x	-4	x	x
COc1ccc(N2CCN(C(c3nnnn3C3CCCC3)C(C)C)CC2)cc1 (configuration not stated)	-4	2	4	-1
O=C(Cc1ccc(Cl)cc1)N1CCc2ccccc2C1	0	-11	20*	-2
O=C(CSc1ccc(Cl)cc1)c1ccco1	6	5	2	5
CC(C)N(Cc1ccccc1)C(=O)COC(=O)c1ccc(O)cc1	x	7	x	x
CN1C2CCC1CC(NS(=O)(=O)c1cccc(C(F)(F)F)c1)C2 (configuration not stated)	-1	-1	-4	u
COc1ccc(OC)c(S(=O)(=O)N(C)CC(=O)N2CCc3ccccc3C2)c1	-3	4	5	5
COc1ccc2c(CC(=O)O)cc(=O)oc2c1	1	6	0	-19
CCOc1cc(N2CCOCC2)c(OCC)cc1NC(=O)CSc1n[nH]c(N)n1	21*	2	2	-5
O=C(Cn1nc(Cc2cccnc2)c2ccccc2c1=O)Nc1cc(F)ccc1F	2	0	-2	-3
O=C1NC[C@H](Cc2ccc(O)cc2)N(CCc2cc(C(F)(F)F)cc(C(F)(F)F)c2)C1=O	x	3	x	x
CC(=O)C[C@H](O)CC(=O)[C@@H]1OC(=O)[C@H](C)C/C=C\Cc2ccccc21	x	1	+	5
Cc1ccc(S(=O)(=O)CNC(=O)c2ccccc2)cc1	36*	0	-3	-13
C[C@@H](O)CC(=O)O	-2	-3	-5	2
O=C(Cn1c(=O)cnc2ccccc21)Nc1cccc(S(=O)(=O)N2CCOCC2)c1	x	-1	26*	-5
COC(=O)C(C)N(C#N)c1nc(NC(C)C)nc(SC)n1 (configuration not stated)	32*	1	2	2
SMILES	CTSL1 counter	m5-HT2A agonist	LANA-H2A inh	HDAC3 inh
CCn1c(CSc2nnc(-c3cccnc3)n2-c2ccccc2C)nc2cc(C(=O)O)ccc21	2	x	18*	-3
CN(Cc1ccccc1)C(=O)C1CCCN1S(=O)(=O)c1ccc2c(c1)n(C)c(=O)c(=O)n2C (configuration not stated)	-3	0	24*	-5
CC(=O)Nc1ccc(S(=O)(=O)NCC(=O)OCC(=O)N2CCc3ccccc32)cc1	-6	-7	11*	-7
Oc1ccc(/C=N/N=C/c2ccc(O)c(O)c2)cc1O	2	-6	7	13
CCN(CC(=O)Nc1c(F)cccc1F)C(=O)CCc1nc2cc(S(=O)(=O)N3CCOCC3)ccc2n1C	1	7	-4	-4
O=C(Cn1nc(Cc2cccnc2)c2ccccc2c1=O)Nc1ccccc1F	3	-1	16*	-7
COc1ccc(/C=C/C(=O)Nc2cc(S(=O)(=O)N3CCOCC3)ccc2C)cc1OC	1	6	+	-1
CC(C)CN(C(=O)COC(=O)CNC(=O)c1sc2ccccc2c1Cl)C1CCS(=O)(=O)C1 (configuration not stated)	-11	0	4	-3
